# Results published in the supplement of paper PMC10646978.
# ± gives the standard deviation.
# How the values were obtained:
# Settings in all cases: modulator concentration 10 µM
# [1] = tested on: RAW-Dual (murine macrophage reporter line); assay: NF-kB reporter (SEAP) activity fold change vs agonist alone; higher = enhanced NF-kB activity
# Outline: (§1)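 RAW-Dual murine macrophage reporter cells were plated at 50 000 per well in 384-well plates, pin-transferred compound to 10 μM final, and pre-incubated for 1 hour at 37 °C before a PRR agonist was added and the cells incubated overnight. NF-κB activity was read from supernatant SEAP with QUANTI-Blue at 620 nm absorbance, and IRF activity from Lucia luciferase with QUANTI-Luc by luminescence. Each signal was expressed as fold change by dividing by the mean agonist-only control on the same plate. Two replicate plates were averaged, with errors obtained by propagation.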
# [2] = tested on: RAW-Dual (murine macrophage reporter line); assay: IRF reporter (Lucia luciferase) activity fold change vs agonist alone; higher = enhanced IRF activity
# Outline: as §1
# [3] = tested on: RAW-Dual (murine macrophage reporter line); assay: viability score (confluency relative to resting cells, overnight) (fraction); higher = more viable, active = viable (0.7 or more)
# Outline: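 RAW-Dual macrophages in 384-well plates were incubated overnight with compound, final concentration 10 μM. Confluency images from IncuCyte were processed in IncuCyte software into two masks covering all imaged wells. The viability score is each well's confluency relative to resting cells, and a compound met the cutoff when both masks exceeded 70% of resting cells.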
# [4] = agonist: CpG ODN 1826 0.5 ug/mL
SMILES,"NF-kB reporter [1, 4]",NF-kB reporter ([1]; agonist: LPS 0.1 ug/mL),NF-kB reporter ([1]; agonist: MPLA […]),IRF reporter ([2]; agonist: 3'3'-cGAMP 10 ug/mL),IRF reporter ([2]; agonist: LPS 0.1 ug/mL),IRF reporter ([2]; agonist: MPLA […]),viability score [3]
Cc1ccc(S(=O)(=O)n2c(C)nc3ccccc32)cc1,1.13 ± 0.22,1 ± 0.18,0.897 ± 0.089,0.969 ± 0.025,1.2 ± 0.13,1.27 ± 0.13,0.959 (active)
Br.O=S(=O)(c1ccc(-c2csc(Nc3ccc(Cl)cc3)n2)cc1)N1CCOCC1,0.997 ± 0.09,1.09 ± 0.071,1.09 ± 0.038,0.907 ± 0.17,1.11 ± 0.046,1.06 ± 0.1,0.995 (active)
COc1ccc(-n2c(=O)c3c4c(sc3n3c(SC)nnc23)CCCC4)cc1,1.16 ± 0.13,1.06 ± 0.074,1.14 ± 0.044,0.971 ± 0.18,0.96 ± 0.04,0.921 ± 0.064,1 (active)
Oc1ccc2ccccc2c1SSc1c(O)ccc2ccccc12,0.639 ± 0.15,0.993 ± 0.14,1.18 ± 0.15,0.09 ± 0.0053,0.919 ± 0.1,0.908 ± 0.096,0.963 (active)
CCOc1ccc(CC(=O)N2C3C=CCC2CC3)cc1 (centres undefined),0.942 ± 0.1,1.09 ± 0.1,1.01 ± 0.061,1.02 ± 0.047,1.22 ± 0.16,1.31 ± 0.47,0.971 (active)
CNc1nc(Nc2ccc(C)c(C)c2)c2nccnc2n1,0.992 ± 0.063,1.03 ± 0.092,1.09 ± 0.09,0.992 ± 0.069,1.01 ± 0.19,1.22 ± 0.42,0.929 (active)
CCC1(c2cnc[nH]2)Cc2ccccc2C1,0.746 ± 0.13,1.09 ± 0.17,0.862 ± 0.055,0.764 ± 0.21,1.33 ± 0.14,0.787 ± 0.11,0.876 (active)
CC(CS)C(=O)N1CCCC1C(=O)O (centres undefined),0.96 ± 0.096,0.932 ± 0.068,0.977 ± 0.18,0.973 ± 0.03,1.22 ± 0.12,1.33 ± 0.18,1.02 (active)
COc1ccc(N(CC(=O)NCCSCc2cccc(Cl)c2)S(C)(=O)=O)cc1Cl,0.917 ± 0.073,0.98 ± 0.065,0.831 ± 0.05,1.11 ± 0.031,1.08 ± 0.12,0.974 ± 0.098,1 (active)
COc1cc2ccc(=O)oc2cc1O,1.04 ± 0.31,0.862 ± 0.062,0.892 ± 0.057,0.909 ± 0.053,1.11 ± 0.17,0.946 ± 0.12,1 (active)
CCN[C@H]1CN(CCCOC)S(=O)(=O)c2sc(S(N)(=O)=O)cc21,1.01 ± 0.12,1.04 ± 0.059,0.975 ± 0.05,1.03 ± 0.067,0.913 ± 0.042,1 ± 0.12,1 (active)
NC(=O)CSc1nc2ccccc2[nH]1,1.1 ± 0.088,1.07 ± 0.081,0.998 ± 0.037,0.985 ± 0.16,1.09 ± 0.13,0.992 ± 0.16,0.997 (active)
CC#C[C@]1(O)CC[C@H]2[C@@H]3CCC4=CC(=O)CCC4=C3[C@@H](c3ccc(N(C)C)cc3)C[C@@]21C,0.955 ± 0.093,0.722 ± 0.15,1.39 ± 0.15,0.863 ± 0.048,0.868 ± 0.033,1.05 ± 0.31,1 (active)
CC1=C(C(=O)Nc2cccc(C)n2)C(c2cccs2)C2=C(CC(C)(C)CC2=O)N1 (centres undefined),1.03 ± 0.18,1.09 ± 0.14,0.869 ± 0.069,0.913 ± 0.027,1.2 ± 0.12,1.25 ± 0.16,1 (active)
CCOC(=O)C1=C(Nc2ccccc2)SC(=Cc2ccc(O)c(OCC)c2)C1=O,1.1 ± 0.093,1.03 ± 0.07,1.15 ± 0.18,1.1 ± 0.036,1.26 ± 0.12,1.12 ± 0.16,1.01 (active)
CCCCc1oc2ccccc2c1C(=O)c1cc(I)c(OCCN(CC)CC)c(I)c1 [Prestw-409],0.41 ± 0.08,0.977 ± 0.075,1.15 ± 0.11,0.574 ± 0.025,1.32 ± 0.2,1.51 ± 0.29,1.04 (active)
O=Cc1cn(CCOc2ccc(Cl)cc2)c2ccccc12,1.45 ± 0.12,0.883 ± 0.07,1.62 ± 0.06,0.685 ± 0.057,0.773 ± 0.081,0.613 ± 0.12,0.93 (active)
CNC1(C)C2CCC(C2)C1(C)C.Cl (centres undefined),0.914 ± 0.23,0.931 ± 0.058,0.961 ± 0.061,0.911 ± 0.078,1.1 ± 0.24,1.06 ± 0.12,1 (active)
CCN1C(C)=C(C(=O)OC)C(c2ccc([N+](=O)[O-])cc2)C(C(=O)OC)=C1C,1.17 ± 0.11,0.868 ± 0.079,0.991 ± 0.049,0.981 ± 0.037,0.954 ± 0.044,0.961 ± 0.1,0.994 (active)
O=C(Cn1c(C(F)(F)F)nc2ccccc21)c1ccc(OC(F)F)cc1,0.916 ± 0.086,1.07 ± 0.084,0.884 ± 0.062,1.06 ± 0.061,1.3 ± 0.15,1.02 ± 0.072,1.01 (active)
COc1cc(O)c(C(=O)Nc2nc(C(=O)NCCN(C(C)C)C(C)C)cs2)cc1OC.Cl.O.O.O,1.01 ± 0.098,0.966 ± 0.13,0.968 ± 0.022,0.96 ± 0.064,1 ± 0.11,1.05 ± 0.18,0.997 (active)
CC(Oc1ccccc1)C(=O)NCc1cc(-c2ccncc2)n(C2CCCC2)n1 (centres undefined),1.35 ± 0.1,1.24 ± 0.11,1.13 ± 0.12,1.02 ± 0.067,1.02 ± 0.064,1.12 ± 0.086,1 (active)
CCN(CC)CCCC(C)Nc1c2ccc(Cl)cc2nc2ccc(OC)cc12 (centres undefined) [Prestw-318],0.0785 ± 0.011,0.167 ± 0.04,0.447 ± 0.051,0.0346 ± 0.0049,1.19 ± 0.22,0.939 ± 0.22,0.825 (active)
O=C1C2C3C=CC(C4CC34)C2C(=O)N1N=Cc1ccc(-c2ccc(Cl)cc2)o1 (centres undefined),1.01 ± 0.14,1.04 ± 0.074,0.924 ± 0.068,0.968 ± 0.034,1.56 ± 0.26,1.15 ± 0.1,1.01 (active)
O=C(Nc1cccc(C(F)(F)F)c1)Nc1cnn(CC2COc3ccccc3O2)c1 (centres undefined),0.717 ± 0.05,0.934 ± 0.078,1.1 ± 0.059,0.913 ± 0.051,1.08 ± 0.12,1.78 ± 0.45,0.841 (active)
COc1ccc(N(CC(=O)NCCSCc2ccccc2)S(C)(=O)=O)cc1Cl,0.873 ± 0.15,1.06 ± 0.071,0.893 ± 0.068,0.864 ± 0.12,1.08 ± 0.1,0.85 ± 0.18,1.01 (active)
CC1(C)CCCC2=C1CC1C(=O)NC(=O)C1C2 (centres undefined),0.88 ± 0.079,0.977 ± 0.076,0.948 ± 0.14,0.953 ± 0.085,1.16 ± 0.2,1.32 ± 0.33,1.03 (active)
